# Measured values as given in PubChem BioAssay (Tox21).
# “And” between values parts separate entries of the source, which are not always exact repeats. Identical values can stand only once. Inconclusive results are not listed. A call without a number means that no potency is given here. The source holds several records for some structures; these can differ, active in one and inactive in another. The source made the active and inactive calls. Unless noted, calls follow the shape of the dose curve; as a rule, active = well fitted curve in the direction sought with a large enough effect in the repeat runs; inconclusive = weak or mixed curves; inactive = no such curve, though single readings can be large; an effect the other way counts as inactive or inconclusive.
# Assays:
# [1] = qHTS assay to identify small molecule agonists of the RXR signaling pathway - cell viability counter screen (AID 1159529); also: nearly all actives have a fitted effect of over 50% in size; also: potency is read from the fitted curve at half-maximal effect
# How it was run: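 In this parallel viability measure, GeneBLAzer RXR-alpha HEK 293T cells (2% charcoal-stripped FBS) were given a 5 hr preincubation, treated with compounds 16 hr at 37 C, and read by CellTiter-Glo luminescence.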
# [2] = qHTS assay to identify small molecule antagonists of the retinoid acid receptor (RAR) signaling pathway - cell viability counter screen (AID 1159551); also: nearly all actives have a fitted effect of over 35% in size; also: potency is read from the fitted curve at half-maximal effect
# How it was run: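 In this counter screen, the RARE-luciferase line C3RL4 was exposed for 6 h at 37 C and 5% CO2 to compounds with retinol at 1 uM final. Cellular ATP, read by luminescence, served as the viability measure.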
# [3] = qHTS assay to identify small molecule antagonists of the retinoic acid receptor (RAR) signaling pathway (AID 1159552; also: nearly all actives have a fitted effect of over 50% in size; also: potency is read from the fitted curve at half-maximal effect)
# How it was run: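 C3RL4 RARE-luc cells, overnight plating; retinol 1 uM final added right after compound; 6 hr 37 C; luciferase read at 30 min RT.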
# [4] = qHTS assay to identify small molecule agonists of the retinoic acid receptor (RAR) signaling pathway (AID 1159553)
# How it was run: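 In this cell-based screen, 1,000 C3RL4 cells per well were cultured overnight, dosed with test chemicals in DMSO for 6 hr, and assessed for RARE luciferase luminescence.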
# [5] = target: Luciferin 4-monooxygenase (Photinus pyralis) (UniProt P08659); test: qHTS assay to identify small molecule inhibitors of firefly luciferase (AID 1224835); also: nearly all actives have a fitted effect of over 25% in size; also: potency is read from the fitted curve at half-maximal effect
# Chain of Luciferin 4-monooxygenase (Photinus pyralis) (P08659 whole entry, looked up): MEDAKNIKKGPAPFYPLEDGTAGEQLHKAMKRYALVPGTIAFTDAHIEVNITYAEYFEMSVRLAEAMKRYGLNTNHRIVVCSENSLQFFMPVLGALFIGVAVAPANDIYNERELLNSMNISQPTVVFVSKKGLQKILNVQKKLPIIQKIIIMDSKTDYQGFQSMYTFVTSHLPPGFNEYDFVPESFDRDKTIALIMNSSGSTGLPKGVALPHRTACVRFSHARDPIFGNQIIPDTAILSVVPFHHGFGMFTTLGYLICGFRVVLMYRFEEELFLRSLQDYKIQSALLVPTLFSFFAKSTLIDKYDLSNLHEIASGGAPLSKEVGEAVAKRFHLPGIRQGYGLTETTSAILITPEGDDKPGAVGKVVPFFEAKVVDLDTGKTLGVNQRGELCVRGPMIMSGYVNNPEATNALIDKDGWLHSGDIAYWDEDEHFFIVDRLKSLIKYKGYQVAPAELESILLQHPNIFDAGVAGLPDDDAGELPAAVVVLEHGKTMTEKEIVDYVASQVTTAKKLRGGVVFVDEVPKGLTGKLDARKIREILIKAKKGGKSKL
# How it was run: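 Quantitative HTS format; KM concentrations of both substrates. Purified P. pyralis FLuc activity quantified from luminescence images.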
# [6] = qHTS assay to identify small molecule agonists of the constitutive androstane receptor (CAR) signaling pathway - cell viability counter screen (AID 1224836); also: series mostly up to about 92 µM; nearly all actives have a fitted effect of over 45% in size
# How it was run: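 Using CellTiter-Fluor, viability of HepG2 cells harbouring hCAR and CYP2B6-2.2kb was measured following 23 h incubation with a 15-concentration compound series plus PK11195 (0.75 uM final).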
# [7] = target: Nuclear receptor subfamily 1 group I member 3 (Homo sapiens) (UniProt Q14994); test: qHTS assay to identify small molecule antagonists of the constitutive androstane receptor (CAR) signaling pathway (AID 1224838); also: nearly all actives have a fitted effect of over 40% in size; also: potency is read from the fitted curve at half-maximal effect
# Chain of Nuclear receptor subfamily 1 group I member 3 (Homo sapiens) (Q14994 whole entry, looked up): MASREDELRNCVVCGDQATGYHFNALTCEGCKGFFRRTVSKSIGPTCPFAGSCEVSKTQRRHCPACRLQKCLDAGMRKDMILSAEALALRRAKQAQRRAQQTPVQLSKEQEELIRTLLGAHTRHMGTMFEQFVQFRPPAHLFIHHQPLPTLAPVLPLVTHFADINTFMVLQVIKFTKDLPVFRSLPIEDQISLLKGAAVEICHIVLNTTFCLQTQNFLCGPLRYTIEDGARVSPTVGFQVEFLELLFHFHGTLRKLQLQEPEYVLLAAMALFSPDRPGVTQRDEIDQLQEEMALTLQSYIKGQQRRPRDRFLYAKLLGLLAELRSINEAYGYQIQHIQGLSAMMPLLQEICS
# How it was run: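 Inhibition of CITCO-driven (50 nM final) CYP2B6 reporter expression is measured in HepG2 cells stably carrying hCAR. Fifteen compound concentrations are applied for 24 h at 37 C, followed by luciferase luminescence.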
# [8] = qHTS assay to identify small molecule antagonists of the estrogen related receptor signaling pathway with the pleiotropic PPARgamma coactivator (PGC) from Tox21 10K library - cell viability counter screen (AID 1224840; active = well fitted cell-killing curve with a large enough effect in the repeat runs, not every such curve was filed as active; also: nearly all actives have a fitted effect of over 40% in size; also: potency is read from the fitted curve at half-maximal effect)
# How it was run: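 Readout: fluorescence intensity from CellTiter-Fluor after 30 min at 37 C/5% CO2. Preceded by 17.5 h treatment of PGC/ERR cells with DMSO-dissolved compounds, added 6 h post-seeding.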
# [9] = qHTS assay to identify small molecule antagonists of the estrogen related receptor signaling pathway with the pleiotropic PPARgamma coactivator (PGC) from Tox21 10K library (AID 1224841; call rule not given here; also: actives are mostly falling curves and most rising ones were filed inactive; nearly all actives have a fitted effect of over 50% in size; also: potency is read from the fitted curve at half-maximal effect)
# How it was run: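 One-Glo luminescence, measured after half an hour at room temperature, quantified reporter output of PGC/ERR cells. These had been plated at 2,000 per well, incubated 6 h, dosed with compounds in DMSO, then kept 18 h at 37 C.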
# [10] = qHTS assay to identify small molecule agonists of the estrogen related receptor signaling pathway with the pleiotropic PPARgamma coactivator (PGC) from Tox21 10K library (AID 1224842); also: nearly all actives have a fitted effect of over 15% in size
# How it was run: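 PGC/ERR reporter cells (NTP line) were seeded 2,000 per well, rested 6 h at 37 C/5% CO2, then pin-dosed with compounds in DMSO for 18 h at 37 C; luciferase read by One-Glo luminescence after 30 min at room temperature.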
# [11] = target: Thyrotropin receptor (Homo sapiens) (UniProt P16473); test: qHTS assay to identify small molecule agonists of the thyroid stimulating hormone receptor (TSHR) signaling pathway (AID 1224843; calls by dose curve; also: nearly all actives have a fitted effect of over 45% in size; also: potency is read from the fitted curve at half-maximal effect)
# Chain of Thyrotropin receptor (Homo sapiens) (P16473 whole entry, looked up): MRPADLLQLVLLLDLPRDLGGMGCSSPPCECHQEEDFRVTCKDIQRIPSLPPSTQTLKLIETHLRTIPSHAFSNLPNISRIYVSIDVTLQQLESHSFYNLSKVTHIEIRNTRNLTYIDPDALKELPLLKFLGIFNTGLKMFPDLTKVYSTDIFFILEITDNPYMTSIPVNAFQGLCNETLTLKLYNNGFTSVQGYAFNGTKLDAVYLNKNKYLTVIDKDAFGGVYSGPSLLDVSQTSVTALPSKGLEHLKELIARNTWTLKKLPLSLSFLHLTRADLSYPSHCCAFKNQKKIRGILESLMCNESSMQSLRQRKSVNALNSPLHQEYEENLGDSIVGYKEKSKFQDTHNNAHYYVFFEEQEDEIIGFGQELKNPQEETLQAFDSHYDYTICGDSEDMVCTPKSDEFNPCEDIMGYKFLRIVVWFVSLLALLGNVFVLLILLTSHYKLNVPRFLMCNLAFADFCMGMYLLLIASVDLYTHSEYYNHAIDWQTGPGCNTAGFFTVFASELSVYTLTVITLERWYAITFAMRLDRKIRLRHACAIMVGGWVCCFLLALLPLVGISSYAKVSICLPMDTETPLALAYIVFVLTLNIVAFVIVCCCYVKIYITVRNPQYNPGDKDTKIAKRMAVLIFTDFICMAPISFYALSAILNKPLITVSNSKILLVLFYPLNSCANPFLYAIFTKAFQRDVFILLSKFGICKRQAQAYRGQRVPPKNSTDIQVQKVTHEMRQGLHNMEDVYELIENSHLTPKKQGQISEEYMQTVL
# How it was run: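 Using 15 concentrations per compound in triplicate, cAMP production was monitored in TSHR-HEK293 cells after 30 min compound incubation at RT; HTRF reagents followed, with fluorescence intensity recorded after 1 h.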
# [12] = qHTS assay to identify small molecule agonists of the hypoxia (HIF-1) signaling pathway - cell viability counter screen (AID 1224844; calls by dose curve; also: nearly all actives have a fitted effect of over 50% in size; also: potency is read from the fitted curve at half-maximal effect)
# How it was run: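 In this counter screen, HRE-bla ME-180 cell viability after 17 hrs of compound exposure at 37C was read by CellTiter-Glo luminescence, multiplexed with the beta-lactamase reporter measurement.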
# [13] = qHTS assay to identify small molecule antagonists of the estrogen related receptor (ERR) signaling pathway from Tox21 library - cell viability counter screen (AID 1224834); also: nearly all actives have a fitted effect of over 30% in size; also: potency is read from the fitted curve at half-maximal effect
# How it was run: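 Counter screen run in ERR cells (2,000 cells/well): cells pre-incubated 6 h, then treated with compounds for 17.5 h at 37 C. Fluorescence was read 30 min after CellTiter-Fluor addition.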
# [14] = target: Nuclear receptor subfamily 1 group I member 3 (Homo sapiens) (UniProt Q14994); test: qHTS assay to identify small molecule agonists of the constitutive androstane receptor (CAR) signaling pathway (AID 1224839); also: nearly all actives have a fitted effect of over 15% in size; also: potency is read from the fitted curve at half-maximal effect
# How it was run: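 Double-stable HepG2 cells (hCAR, CYP2B6-2.2kb) seeded 4 h before compound addition. Exposure 24 h with 0.75 uM PK11195 final. Luciferase detected by ONE-Glo.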
# [15] = qHTS assay to identify small molecule antagonists of the constitutive androstane receptor (CAR) signaling pathway - cell viability counter screen (AID 1224837); also: series mostly up to about 92 µM; nearly all actives have a fitted effect of over 45% in size
# How it was run: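 CITCO at 50 nM final was added alongside compounds (15 concentrations) to double-stable hCAR/CYP2B6-2.2kb HepG2 cells. Following 23 hr at 37 C, cell viability was quantified by CellTiter-Fluor fluorescence intensity.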
# [16] = qHTS assay to identify small molecule antagonists of the estrogen related receptor (ERR) signaling pathway (AID 1224819)
# How it was run: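 Seed ERR cells 2,000/well; rest 6 h at 37 C/5% CO2; pin compounds in DMSO; incubate 18 h at 37 C; add One-Glo; wait 30 min at room temperature; measure luminescence.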
# [17] = qHTS assay to identify small molecule agonists of the estrogen related receptor (ERR) signaling pathway (AID 1224820)
# How it was run: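 Luminescence readout (One-Glo, 30 min RT) from NTP-supplied ERR cell line exposed to compounds for 18 h at 37 C. Cells seeded 2,000 per well and pre-incubated 6 h before pin-tool compound transfer.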
# [18] = test system: estrogen-related receptor alpha (ERRalpha) with PGC-1alpha coactivator, human; test: qHTS assay to identify small molecule antagonists of the estrogen related receptor signaling pathway with the pleiotropic PPARgamma coactivator (PGC) (AID 1224821; calls by dose curve)
# How it was run: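 PGC/ERR reporter cells; 6 h pre-incubation 37 C/5% CO2; pin-tool compound in DMSO, 18 h 37 C; One-Glo added, 30 min RT; luminescence read. qHTS antagonist mode.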
# [19] = qHTS assay to identify small molecule antagonists of the estrogen related receptor signaling pathway with the pleiotropic PPARgamma coactivator (PGC) cell viability counter screen (AID 1224822;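 also: series mostly up to about 46 µM; viability read after 17.5 h compound exposure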)
# How it was run: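 17.5 h compound treatment of PGC/ERR cells at 37 C; readout CellTiter-Fluor fluorescence; run alongside the PGC/ERR antagonist screen to flag cytotoxic compounds.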
# [20] = qHTS assay to identify small molecule agonists of the estrogen related receptor signaling pathway with the pleiotropic PPARgamma coactivator (PGC) (AID 1224823)
# How it was run: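 Luminescence readout (One-Glo, 30 min RT) from PGC/ERR cell line treated 18 h at 37 C with pin-tool-delivered DMSO compound solutions; cells plated 6 h before dosing. Quantitative HTS format.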
SMILES,Potency [1],Potency [2],Potency [3],Potency [4],Potency [5],Potency [6],Potency [7],Potency [8],Potency [9],Potency [10],Potency [11],Potency [12],Potency [13],Potency [14],Potency [15],outcome [16],outcome [17],outcome [18],outcome [19],outcome [20]
CCC1(c2ccccc2)C(=O)N(COC)C(=O)N(COC)C1=O,inactive,inactive,inactive,inactive,inactive,inactive,inactive,inactive,inactive,inactive,inactive,inactive,–,–,–,–,–,–,–,–
O=C(Cl)c1ccccc1,inactive,inactive,inactive,inactive,–,–,inactive,inactive,inactive,inactive,inactive,inactive,inactive,inactive,–,–,–,–,–,–
O=C(Cl)OCc1ccccc1,inactive,inactive,inactive,inactive,inactive,inactive,inactive,inactive,inactive,inactive,inactive,inactive,–,inactive,–,–,–,–,–,–
CCCCCCC1CCOC1=O (stereo not drawn),inactive,inactive,inactive,inactive,inactive,inactive,inactive,inactive,inactive,inactive,inactive,inactive,–,inactive,inactive,–,–,–,–,–
O=C(O)c1c(Cl)ccc2cc(Cl)cnc12,inactive,inactive,inactive,inactive,inactive,inactive,inactive,–,–,–,inactive,inactive,–,inactive,–,–,–,–,–,–
CC(C)(O)C(Cl)(Cl)Cl,inactive,inactive,inactive,inactive,inactive,inactive,–,–,–,–,inactive,inactive,–,–,–,–,–,–,–,–
O=C1C2CC=CCC2C(=O)N1SC(Cl)(Cl)Cl (stereo not drawn),inactive and 24.1 µM (active),inactive and 26.9 µM (active),inactive and 5.36 µM (active),inactive,–,–,inactive and 13.5 µM (active),inactive and 30.1 µM (active),7.66 µM (active) and 47.8 µM (active),inactive,inactive and 21.3 µM (active),6.07 µM (active),inactive and 53.6 µM (active),inactive,–,–,–,–,–,–
NC1(c2ccccc2)CCCCC1,inactive,inactive,inactive,inactive,inactive,–,–,–,–,–,inactive,inactive,–,inactive,–,–,–,–,–,–
CCCOC(=O)Cc1ccc(OCC(=O)N(CC)CC)c(OC)c1,inactive,inactive,inactive,inactive,inactive,–,–,–,–,–,inactive,inactive,–,–,–,–,–,–,–,–
N#CC(Br)(Br)C(N)=O,inactive,inactive,4.86 µM (active),inactive,–,–,–,inactive,–,–,–,inactive,inactive,–,inactive,–,–,–,–,–
Oc1ccc2c3c1O[C@H]1[C@@H](O)C=C[C@H]4[C@@H](C2)NCC[C@@]341,inactive,inactive,–,inactive,inactive,inactive,–,inactive,–,inactive,inactive,inactive,inactive,–,inactive,–,–,–,–,–
CC(C)(C)c1cc(O)ccc1O,21.9 µM (active) and 24.5 µM (active),–,inactive,inactive,71 µM (active) and inactive,inactive,inactive,inactive,–,–,–,inactive,inactive,54.5 µM (active) and 61.1 µM (active),–,–,–,–,–,–
Cn1c(N)nc2c3cccnc3ccc21,inactive,inactive,inactive,–,–,–,inactive,inactive,–,–,–,inactive,–,–,–,–,–,–,–,–
CCCN1CCC[C@@H]2Cc3nc(N)ncc3C[C@H]21,inactive,inactive,inactive,–,–,inactive,inactive,inactive,inactive,inactive,inactive,inactive,inactive,inactive,inactive,inactive,inactive,inactive,inactive,inactive
Cc1ccc(S(=O)(=O)N[C@@H](CCCCN)C(=O)CCl)cc1,inactive,inactive,–,inactive,inactive,–,inactive,inactive,inactive,inactive,inactive,inactive,inactive,inactive,inactive,inactive,inactive,–,inactive,inactive
C[C@H](CN1CCOCC1)C(C(=O)N1CCCC1)(c1ccccc1)c1ccccc1,inactive,inactive,–,inactive,inactive,inactive,–,inactive,–,inactive,–,inactive,inactive,–,–,–,–,–,–,–
ClC(Cl)(Cl)Cl,inactive,inactive,inactive,–,inactive,inactive,inactive,inactive,inactive,inactive,inactive,inactive,inactive,inactive,inactive,–,–,–,–,–
COC(=O)c1ccc(CBr)cc1,inactive,inactive,inactive,–,inactive,inactive,inactive,inactive,–,–,inactive,inactive,inactive,–,inactive,–,–,–,–,–
C=CC1(C)OC(=O)N(c2cc(Cl)cc(Cl)c2)C1=O (stereo not drawn),34.5 µM (active) and inactive,inactive,–,–,inactive,inactive,–,inactive,–,–,–,inactive,–,–,inactive,–,–,–,–,–
O=c1[nH]c2ccccc2o1,inactive,inactive,inactive,inactive,–,–,inactive,inactive,–,inactive,inactive,inactive,–,inactive,inactive,–,–,–,–,–
C[C@H]1CCCC(=O)CCC/C=C/c2cc(O)cc(O)c2C(=O)O1,inactive,inactive,–,–,inactive,–,20.9 µM (active),–,–,–,–,inactive,–,–,–,–,–,–,–,–
CC#Cc1cc(C)nc(Nc2ccccc2)n1,inactive,inactive,inactive,–,39.9 µM (active),inactive,inactive,inactive,–,–,inactive,inactive,inactive,30.6 µM (active),inactive,–,–,–,–,–
C(COCC1CO1)OCC1CO1 (stereo not drawn),inactive,inactive,inactive,–,inactive,inactive,inactive,–,inactive,inactive,inactive,inactive,inactive,inactive,inactive,–,–,–,–,–
